Experimental data taken from article PMC13494018.
Values without a mark were called inactive. The rule behind the calls is not given here.

Target: PDL1, Q9NZQ7
Sequence (Q9NZQ7 whole entry): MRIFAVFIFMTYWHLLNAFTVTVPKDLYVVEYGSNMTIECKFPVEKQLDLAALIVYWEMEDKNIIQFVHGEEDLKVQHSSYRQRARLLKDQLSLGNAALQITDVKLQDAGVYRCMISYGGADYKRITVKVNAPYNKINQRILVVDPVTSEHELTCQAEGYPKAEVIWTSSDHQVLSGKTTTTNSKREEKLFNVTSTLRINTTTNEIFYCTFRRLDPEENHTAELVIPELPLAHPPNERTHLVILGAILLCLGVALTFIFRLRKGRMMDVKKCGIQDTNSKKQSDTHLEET

| Binder | binding in a display sort |
| --- | --- |
| d8r1_design_ppi_1314_dldesign_0_cycle0_af2pred (protein) SSEEEEAKRLAARAARAAARRLEEAAEERAAEDPEAARRAAEEGRRLAEEAEKGNAEEAKRALTEITRLLREVLA | not found |
| d8r1_design_ppi_43_dldesign_0_cycle0_af2pred (protein) MEALERASRVLAEAARLAMKNPAYAPAFAEVAAAYRETIAAYKESPEAAKEAAERLEKLAAERIAAAKAAL | not found |
| d8r1_design_ppi_282_dldesign_0_cycle1_af2pred (protein) STDEELAAKAAALANLNKALAIATKFDPSVLADFKKIASLILDPNKKEEAVKLLNEKAKEAEAKDPAAGAALKAAAEEAKKI | not found |
| d8r1_design_ppi_257_dldesign_0_cycle1_af2pred (protein) DEKDTATAEALGAISRAIAAAKALAATGDPEEAARLAEAARAAIAEALELAKKTTPSSQAAIEVAAARARAALDAALAKQAARAAA | not found |
| d8r1_design_ppi_1006_dldesign_0_cycle0_af2pred (protein) AAAAAAAKAARTKEVIAKMKELISEAMLAKSEGTGVEALKKAAEEAKKLAKEAKAAGDTAAATVANNAAAFLETAAKAEEEAK | not found |
| d8r1_design_ppi_487_dldesign_0_cycle0_af2pred (protein) AAAEAAKAALAAEGERLLEEAERNLKIAKEGNGEEAAKASRNTLLNLAELTKLADEAAAADPAAGKVGAELLARLREILREIEAVNLA | not found |
| d8r1_design_ppi_820_dldesign_0_cycle1_af2pred (protein) AAEAQALLQTFEANVEGAKMMGEASSLPALVRYHAITKTSATLAARAKELGLEEAAAQIEARGKELAAEAKAGLEKELAA | not found |
| d8r1_design_ppi_31_dldesign_0_cycle1_af2pred (protein) DKYSQMAEVWGMLSEVVARVAAELGPEAAEEAIKRAGEAASAAAKDVEEGEKKAKEVKEWADKQLAAAAA | not found |
| d8r1_design_ppi_457_dldesign_0_cycle1_af2pred (protein) AAAKAAAAAEAEALIAKAEAVVKAIKDFTALAAASTPEDGAAALRAAENLKTTAVDLATQAAALAKALGRPDLATRATAVAQAAKDAM | not found |
| d8r1_design_ppi_901_dldesign_0_cycle1_af2pred (protein) AAAAARADIATLLAFMTKAIAEGDESAANMAANGAIASGAKAGPELAAQAAAEAAAARAAALAAKAAAAA | not found |
| d8r1_design_ppi_14_dldesign_0_cycle1_af2pred (protein) AAAVAAAIEAAMRAAMPSDPAKAAELAALIAAKGLAGAKEAARKAMELFREDPELGKQAFAGVDAARAILAAA | binds (active) |
| d8r1_design_ppi_568_dldesign_0_cycle0_af2pred (protein) AGEALNLAARGLIAAGEAGDAEAAAQAAALLAKATAALAAGDEAAAKAYAAEAAAVADPEKAPEAEAVKAAAAA | not found |
| d8r1_design_ppi_1238_dldesign_0_cycle0_af2pred (protein) MEETKKLIEEARKLAEEARRALKEDKERALELLREAANKASKALALADEESEELAEEAKKVLAEISKVAKELAK | not found |
| d8r1_design_ppi_508_dldesign_0_cycle0_af2pred (protein) AGEEALEKAIKEVKELISEAAKALQESREKGIEKAKEGAKRAEKLKKEAAKEPLAERIGRVLESAKGFLEKLKEALEES | not found |
| d8r1_design_ppi_416_dldesign_0_cycle1_af2pred (protein) SDESARIKAETLGRISEAMREARRAAEEGDVERAREAAERAREAGREGAEKALELGDESTAESLRSTAEKVAERAERLAEEAAA | not found |
| d8r1_design_ppi_661_dldesign_0_cycle1_af2pred (protein) AAADAAAAAAAATAGANAVAAAQLALELNPKSAIDLAEAAIAHFKKLAATGSPAVAAQANAAIAALEAVKAQAKKKLAAE | not found |
| d8r1_design_ppi_1247_dldesign_0_cycle0_af2pred (protein) SSDKENSKLIREAMKVIGETLAAARAAVAAGDLEAARAAVAEGVARLEEMAEKSKDEATRETLLRMAEALRAQGAKILA | not found |
| d8r1_design_ppi_1191_dldesign_0_cycle1_af2pred (protein) AKAELKKKAEEYEKLYNAAKAALDVALADPSFSKSAKKAIAQAQVDAAKKALEAAKAYDPSQAPYWQAKLDAAQAALDAI | not found |
| d8r1_design_ppi_59_dldesign_0_cycle1_af2pred (protein) MSELSEKLIEAAIAAHRAAAELAALGAPAEAAAHRAKAAKLFGEARKLIQEGDEEKAKKALEEAEALAAAAAAAAKKARAAAAAA | not found |

| Binder | binding in a display sort |
| --- | --- |
| d8r1_design_ppi_623_dldesign_0_cycle0_af2pred (protein) SAAAAAAAAAAKAALAAAKKKAEEAVKLTPEEAAKVLGEIAAAATAALAAATDAADRAALRAAAAEVFSTGAKNLAKAAKKAEE | not found |
| d8r1_design_ppi_705_dldesign_0_cycle1_af2pred (protein) MSKLTQAMLHYGRALAAAVALADDPEAAGKAVSAEMAEAAKVAAAGSPEVQKQALEAGEIIVEQIKKVNPEVGAKAAEAVKTTLAKL | not found |
| d8r1_design_ppi_493_dldesign_0_cycle1_af2pred (protein) SDARIAGAVAIMRLGAADADAATGAALREVGAAFAVSPEAGVAKAAELAAALAAARTPAAAAAGAARLAAATALGVAIAAAGA | not found |
| d8r1_design_ppi_1356_dldesign_0_cycle0_af2pred (protein) SAELIAQTARAGAVMLAAGIAGTPEAAANAAAGTSLLLKAKAESTGSEELKALAERAAAAAATLKADPAAGRAALAALRDELEKLAK | not found |
| d8r1_design_ppi_1191_dldesign_0_cycle0_af2pred (protein) AAAALAAQAAAYTATYNAASAALAVALADPSFSPQSQKNIAQSQVDAATKALEAATAYDPAQAAAWQAALDAAQAQLAAI | not found |
| d8r1_design_ppi_948_dldesign_0_cycle0_af2pred (protein) SEEAKKKYEEEKKKLEELRKEAEKLAAADPAAGGAIATLIDNGIAAGDKLYEAGSVESAAKLLESVREKAERLLAELRAAVAA | not found |
| d8r1_design_ppi_1305_dldesign_0_cycle1_af2pred (protein) MEAEKLAKELLEKAKELAALPMGEASKAAAALAKEYAAKNPEVALKAAKIAYEKAVKDPSVSSKVRQLLAAALAEATYELKKKKAAA | not found |
| d8r1_design_ppi_750_dldesign_0_cycle1_af2pred (protein) SRLEEARAIAERAAAEAAAAGNVAEAVAIAQRGAAEVVRTLSPEPVEAKAEVLAHHAELAQAVIDALTAAE | not found |
| d8r1_design_ppi_310_dldesign_0_cycle1_af2pred (protein) ALAAALNSVAALAKLAAELLETDPAAGKQLAKNVAVALAKLGLTEEAARLKAATPEELKAVAKEAAAAAKAAAAALA | not found |
| d8r1_design_ppi_1486_dldesign_0_cycle1_af2pred (protein) MKELEEAKKEAEKAREELLKAAKEAAKVDPTVATGANNAAEGAKVLIESGSLGAARAGKAIAEAALKKAQAVLDAAQKA | not found |
| d8r1_design_ppi_20_dldesign_0_cycle1_af2pred (protein) KEEKAEKMKKEAEKYVERAKADAAKLAGSPQAATAAKLAASAEKSAELMKKALEEGDFGLAEVFLAAAKAAAEQLAKMAAA | not found |
| d8r1_design_ppi_786_dldesign_0_cycle1_af2pred (protein) SEEKEKLKKLAEKARAGAEAAKADPSKAAEYGKEAYELAKEALPESIAELFKKAVEKNPVSGLAFLAAYAKYKAES | not found |
| d8r1_design_ppi_198_dldesign_0_cycle1_af2pred (protein) AAAALQAAAAAAAARLEKLAEEAAADPRLAPAAAAARAAAAQARANPAIAAQLAANTEAFVATYRAAVEEK | not found |
| d8r1_design_ppi_1220_dldesign_0_cycle0_af2pred (protein) KEEEADKLAVEAMRLLGEAAELTKKATTKEQVEAAKKKAEEAKKKAEELLKVDPRKKGLAEALKSAAKKVLEAAEKKEKEL | not found |
| d8r1_design_ppi_991_dldesign_0_cycle1_af2pred (protein) AEAARTAAIAKSIAGLAKLAEKAKDDKSVVRAAATAAAAAAAKDAALGKAAAERLKAAAEATPEEAIATLKAVAAEIAAAAAA | not found |
| d8r1_design_ppi_286_dldesign_0_cycle0_af2pred (protein) SNEENAENLRLAGRAIEGVAESASAKQTADHLNNVATAAAKIDAETGKKLKAIGEEVLKTGDAKEGGEKAKKVLEEAAEKFK | not found |
| d8r1_design_ppi_713_dldesign_0_cycle1_af2pred (protein) AEFLAQGRAAAAATSPANAAALEAAYAAAKAQEDKMEGMKILLATATTLAAASTPAEAVLIGKAAAYFIADLLS | not found |
| d8r1_design_ppi_360_dldesign_0_cycle1_af2pred (protein) SEAYEKAVEEAAERVAALIKAAVAAGATPAEAWAAAAKKIEEERKKLKEKFGEEQAEEGARRITARAAKALLRAMAAREE | not found |
| d8r1_design_ppi_442_dldesign_0_cycle1_af2pred (protein) DAAAVAAIAAAAAEAAGLYVRGRAASSKDPAEAKKYYAEADALVAAMLAAGAATSPAVAAAAAAAAATVAATRAALDAIKA | not found |
